Assay [1] has as its target Cell division control protein 42 homolog (Homo sapiens) (UniProt P60953). The assay can be described thus: inhibition of fluorescent GTP binding to constitutively active Cdc42 – biochemical, multiplex bead flow cytometry, Bodipy-FL-GTP, dose response (AID 1333).
The target is the same in assay [2]. Briefly: inhibition of fluorescent GTP binding to wildtype Cdc42 – biochemical, multiplex bead flow cytometry, Bodipy-FL-GTP, dose response (AID 1334;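 active = fitted half-maximal concentration within the tested range, moderate curve steepness, significant signal drop, and little compound fluorescence or bead-linkage interference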). The settings on record: bead-based flow cytometry, Bodipy-FL-GTP binding to GST-Cdc42; at 100 µM (top of the series) unless noted. For orientation: Flow cytometry measures light scatter and fluorescence of single cells or particles in a stream.

Assay [3] has as its target GTPase HRas (Homo sapiens) (UniProt P01112). The assay can be described thus: Ras wt fluorescent GTP loading blockade – biochemical, wildtype, multiplex bead flow cytometry, dose response (AID 1335;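 active = fitted half-maximal concentration within 10 nM to 100 µM, steepness 0.5 to 2, significant signal drop, low assay interference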). To be noted: bead-based flow cytometry, Bodipy-GTP binding to GST-Ras; at 100 µM (top of the series) unless noted.
Assay [4] concerns Ras-related protein Rab-7a (dog), GTP binding. The assay can be described thus: blockers of fluorescent GTP binding to Rab7 – biochemical, wildtype, multiplex bead flow cytometry, dose response (AID 1336; call rule not given here).
In assay [5] the target is Ras-related C3 botulinum toxin substrate 1 (Homo sapiens) (UniProt P63000). Briefly: inhibition of wildtype Rac1 nucleotide loading – biochemical, multiplex bead flow cytometry, dose response (AID 1340;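 active = dose curve with midpoint inside tested range, moderate steepness, plateau gap beyond fit error, low compound glow and bead-link interference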). The settings on record: GST-Rac1 beads, Bodipy-FL-GTP binding; at 100 µM (top of the series) unless noted.
For assay [6], the target named is GTPase HRas (Homo sapiens) (UniProt P01112). The assay can be described thus: blockade of GTP loading onto mutant Ras – biochemical, activated mutant, multiplex bead flow cytometry, dose response (AID 1341;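 active = dose-response curve with midpoint inside the tested range, moderate steepness, significant amplitude and little compound fluorescence or bead-attachment interference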;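 note: GST-tagged constitutively activated Ras mutant immobilized on beads and multiplexed with other GTPases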).
GTPase HRas (Homo sapiens), sequence (P01112 whole entry, looked up): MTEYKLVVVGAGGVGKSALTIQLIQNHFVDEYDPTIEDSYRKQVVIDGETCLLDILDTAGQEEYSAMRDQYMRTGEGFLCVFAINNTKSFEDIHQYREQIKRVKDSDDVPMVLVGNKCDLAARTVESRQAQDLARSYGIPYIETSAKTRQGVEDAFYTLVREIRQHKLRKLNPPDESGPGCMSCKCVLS

For part of these data: Results with a measured potency or affinity are listed apart. Activity calls are given as the source filed them.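 Rule for the calls, unless noted: active = fitted half-maximal concentration within the tested dose range, moderate curve steepness, a statistically real signal drop, and little compound fluorescence or tag-binding interference; inactive = the rest.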

Cell division control protein 42 homolog (Homo sapiens), sequence (P60953 whole entry, looked up): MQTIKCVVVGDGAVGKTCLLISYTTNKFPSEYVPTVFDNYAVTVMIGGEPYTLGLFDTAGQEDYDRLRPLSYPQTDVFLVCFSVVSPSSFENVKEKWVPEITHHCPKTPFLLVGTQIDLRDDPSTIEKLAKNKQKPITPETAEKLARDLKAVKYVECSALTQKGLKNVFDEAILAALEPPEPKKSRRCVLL

Consider `COc1ccc(OCc2nc3c4cc(OC)c(OC)cc4nc(=S)n3[nH]2)cc1`, for which the molecule was classed as inactive in assay [1], in assay [4] and in assay [6]. Besides, the fluorescence, percent of control (lower = inhibition) in assay [2] was determined as 31.9%. In assay [3], this molecule showed a GTP binding, percent of control of 75.5%. For the same molecule, in assay [5], the GTP binding signal, raw median fluorescence (lower = inhibition) (MCF (arbitrary fluorescence units)) came out at 186.

On to `Cc1nc2sccn2c1-c1nc(-c2cc3ccccc3o2)cs1`, for which the result in assay [1], in assay [4] and in assay [6] was inactive. The same molecule returned a fluorescence, percent of control (lower = inhibition) in assay [2] of 50.9%. The same molecule registered a GTP binding, percent of control in assay [3] of 57.4%. This molecule returned a GTP binding signal, raw median fluorescence (lower = inhibition) (MCF (arbitrary fluorescence units)) in assay [5] of 155.

On to `CCCCCN1CC(O)=C(c2ccccc2)C1=N`, for which the molecule was called inactive in assay [1], in assay [4] and in assay [6]. The molecule further gave a fluorescence, percent of control (lower = inhibition) in assay [2] of 82.3%. The same molecule came in with a GTP binding, percent of control in assay [3] of 158%. Further, the GTP binding signal, raw median fluorescence (lower = inhibition) (MCF (arbitrary fluorescence units)) in assay [5] was 179.

`Cc1ccc(CSc2nc3[nH]ncc3c(=O)[nH]2)cc1`: the outcome in assay [1], in assay [4] and in assay [6] was inactive. In assay [2], this molecule registered a fluorescence, percent of control (lower = inhibition) of 37.4%. In assay [3], this molecule returned a GTP binding, percent of control of 80.6%. This molecule also registered a GTP binding signal, raw median fluorescence (lower = inhibition) (MCF (arbitrary fluorescence units)) in assay [5] of 173.

`CCOc1ccc(-n2c(SCC(=O)NC(C)CC)nc3n[nH]c(C)c3c2=N)cc1` (stereo not given): the call in assay [1], in assay [4] and in assay [6] was inactive. In addition, in assay [2], the fluorescence, percent of control (lower = inhibition) is 38.4%. In assay [3], this molecule gave a GTP binding, percent of control of 48.1%. In addition, in assay [5], the GTP binding signal, raw median fluorescence (lower = inhibition) (MCF (arbitrary fluorescence units)) was 0.

Take `CCOC(=O)CNC(=O)c1cccnc1SCCc1ccccc1`: the call in assay [1], in assay [4] and in assay [6] was inactive. In assay [2], this molecule displayed a fluorescence, percent of control (lower = inhibition) of 46.7%. Besides, the GTP binding, percent of control in assay [3] was 125%. Besides, the GTP binding signal, raw median fluorescence (lower = inhibition) (MCF (arbitrary fluorescence units)) in assay [5] was determined as 65.

In the case of `Cc1nc2ccc(-c3nc4ccc(N)cc4[nH]3)cc2[nH]1`, the outcome in assay [1], in assay [4] and in assay [6] was inactive. The molecule further had a fluorescence, percent of control (lower = inhibition) in assay [2] of 35.3%. The molecule also registered a GTP binding, percent of control in assay [3] of 79.9%. The molecule also returned a GTP binding signal, raw median fluorescence (lower = inhibition) (MCF (arbitrary fluorescence units)) in assay [5] of 210.

On to `S=C(NCCc1ccccc1)N1CCn2cccc2C1c1cccnc1` (stereo not given), for which the result in assay [1], in assay [4] and in assay [6] was inactive. In assay [2], this molecule gave a fluorescence, percent of control (lower = inhibition) of 28%. The molecule also displayed a GTP binding, percent of control in assay [3] of 63.3%. Besides, in assay [5], the GTP binding signal, raw median fluorescence (lower = inhibition) (MCF (arbitrary fluorescence units)) amounted to 227.

In the case of `Cc1ccc(CS(=O)(=O)c2ccccc2-c2nnc(-c3ccc(Cl)cc3)o2)cc1`, the molecule was called inactive in assay [1], in assay [4] and in assay [6]. In assay [2], the fluorescence, percent of control (lower = inhibition) is 88.2%. This molecule registered a GTP binding, percent of control in assay [3] of 156%. Besides, the GTP binding signal, raw median fluorescence (lower = inhibition) (MCF (arbitrary fluorescence units)) in assay [5] turned out to be 181.

As for `Cc1ccc(-n2c(SCc3cc(=O)n4ccsc4n3)nnc2-c2cccnc2)c(C)c1`, the result in assay [1], in assay [4] and in assay [6] was inactive. In addition, the fluorescence, percent of control (lower = inhibition) in assay [2] is 79.6%. The molecule also yielded a GTP binding, percent of control in assay [3] of 157%. Also, in assay [5], the GTP binding signal, raw median fluorescence (lower = inhibition) (MCF (arbitrary fluorescence units)) is 178.

For `C/C(=N\NC(=O)c1ccc(Cl)c(S(=O)(=O)Nc2ccccc2Cl)c1)c1ccncc1`, the molecule was classed as inactive in assay [1], in assay [4] and in assay [6]. Further, the fluorescence, percent of control (lower = inhibition) in assay [2] was found to be 38.1%. The GTP binding, percent of control in assay [3] was found to be 54%. In addition, the GTP binding signal, raw median fluorescence (lower = inhibition) (MCF (arbitrary fluorescence units)) in assay [5] worked out at 92.

As for `Cc1ccc(CSc2nnc(-c3ccccc3N)c(=O)[nH]2)cc1`, the outcome in assay [1], in assay [4] and in assay [6] was inactive. In addition, the fluorescence, percent of control (lower = inhibition) in assay [2] was 34.1%. Also, the GTP binding, percent of control in assay [3] amounted to 80.1%. In assay [5], this molecule registered a GTP binding signal, raw median fluorescence (lower = inhibition) (MCF (arbitrary fluorescence units)) of 259.

For the molecule `O=[N+]([O-])c1cc(Cc2ccccc2)cc(C=Nc2ccc(N3CCOCC3)cc2)c1O`, the outcome in assay [1], in assay [4] and in assay [6] was inactive. The fluorescence, percent of control (lower = inhibition) in assay [2] is 45.1%. The same molecule had a GTP binding, percent of control in assay [3] of 65.5%. Moreover, the GTP binding signal, raw median fluorescence (lower = inhibition) (MCF (arbitrary fluorescence units)) in assay [5] was 0.

In the case of `COc1ccc(OCC(=O)Nc2nonc2NC(=O)COc2ccc(OC)cc2)cc1`, the outcome in assay [1], in assay [4] and in assay [6] was inactive. This molecule came in with a fluorescence, percent of control (lower = inhibition) in assay [2] of 38.2%. The GTP binding, percent of control in assay [3] amounted to 79.5%. In assay [5], this molecule displayed a GTP binding signal, raw median fluorescence (lower = inhibition) (MCF (arbitrary fluorescence units)) of 234.

Regarding `O=C(Nc1sc2c(c1C(=O)O)CCCCC2)c1ccccc1`, the outcome in assay [1], in assay [4] and in assay [6] was inactive. Also, the fluorescence, percent of control (lower = inhibition) in assay [2] came out at 29.3%. This molecule also came in with a GTP binding, percent of control in assay [3] of 74.3%. Besides, the GTP binding signal, raw median fluorescence (lower = inhibition) (MCF (arbitrary fluorescence units)) in assay [5] was 201.
